From publication PMC11062922 (Nature Chemical Biology, 2023)
Like-named read-outs stand apart in the source and are kept apart here.

Experiments:
Set-up in all cases: species or system human, MV4-11 + K-562 + COLO205 + SK-N-BE2 + OVCAR-8
[1] = tested on: MYLK3; conditions: read-out: apparent Kd, n = 1
[2] = tested on: PTK2; conditions: read-out: apparent Kd, compound concentrations: 100 nM and 1000 nM (sheet 'Samples'), n = 1
[3] = tested on: CDKL5; conditions: read-out: apparent Kd; compound concentrations:100 nM and 1000 nM (sheet 'Samples'); n = 1
[4] = tested on: LATS1; conditions: read-out: apparent Kd; compound concentrations:100 nM and 1000 nM (sheet 'Samples'); n = 1
[5] = tested on: MARK4; conditions: read-out: apparent Kd; compound concentrations:100 nM and 1000 nM (sheet 'Samples'); n = 1
[6] = tested on: PLK4; conditions: read-out: apparent Kd, n = 1
[7] = tested on: PRKD2; conditions: read-out: apparent Kd, n = 1
[8] = tested on: PRKD3; conditions: read-out: apparent Kd; compound concentrations:100 nM and 1000 nM (sheet 'Samples'); n = 1
[9] = tested on: STK10; conditions: read-out: apparent Kd; compound concentrations:100 nM and 1000 nM (sheet 'Samples'); n = 1
[10] = tested on: TNK2; conditions: read-out: apparent Kd, n = 1
[11] = tested on: CDK7; conditions: read-out: apparent Kd, n = 1
[12] = tested on: ERCC2; conditions: read-out: apparent Kd, n = 1
[13] = tested on: FER; conditions: read-out: apparent Kd, compound concentrations: 100 nM and 1000 nM (sheet 'Samples'), n = 1
[14] = tested on: PRKCD; conditions: read-out: apparent Kd, compound concentrations: 100 nM and 1000 nM (sheet 'Samples'), n = 1
[15] = tested on: PRKCQ; conditions: read-out: apparent Kd, compound concentrations: 100 nM and 1000 nM (sheet 'Samples'), n = 1
[16] = tested on: PTK2B; conditions: read-out: apparent Kd, compound concentrations: 100 nM and 1000 nM (sheet 'Samples'), n = 1
[17] = tested on: FLT3; conditions: read-out: apparent Kd, n = 1
[18] = tested on: PRKAA1; conditions: read-out: apparent Kd, n = 1
[19] = tested on: RPS6KA6; conditions: read-out: apparent Kd, compound concentrations: 100 nM and 1000 nM (sheet 'Samples'), n = 1
[20] = tested on: DYRK1A; conditions: read-out: apparent Kd, n = 1
[21] = compound concentrations:100 nM and 1000 nM (sheet 'Samples')

For `NS(=O)(=O)c1ccc(N/N=C2\C(=O)Nc3ccc(-c4cnco4)cc32)cc1` [GW276655_KCGS], the potency estimated from few doses [1, 21] was 988 nM.
Work on `CCC(CC)(CC)n1cnc2c(N)ncnc21` [SKF-97620] yielded a potency estimated from few doses ([2]; CATDS: 2.8719302746770599E-2) of 1140 nM.
Work on `O=C(Nc1n[nH]c2nc(-c3ccccc3O)ccc12)C1CC1` [SB-711880] yielded a potency estimated from few doses [3] of 1450 nM, a potency estimated from few doses [4] of 1030 nM and a potency estimated from few doses [5] of 1680 nM. For the same compound, the potency estimated from few doses [1, 21] was 219 nM, the potency estimated from few doses [6, 21] was 867 nM and the potency estimated from few doses [7, 21] was 712 nM. For the same compound, the potency estimated from few doses [8] was 570 nM, the potency estimated from few doses [9] was 1200 nM and the potency estimated from few doses [10, 21] was 517 nM.
In the case of `Cl.Cn1cc(C2=C(c3c4n(c5ccccc35)CCNC4)C(=O)NC2=O)c2ccccc21` [RO0318365-001], the potency estimated from few doses ([11]; compound concentrations: 100 nM and 1000 nM (sheet 'Samples'), CATDS: 7.1923944144695898E-2) is reported as 734 nM, the potency estimated from few doses ([12]; compound concentrations: 100 nM and 1000 nM (sheet 'Samples'), CATDS: 7.4045119432564296E-2) is reported as 696 nM and the potency estimated from few doses ([13]; CATDS: 6.02044843999179E-2) is reported as 1060 nM. For the same compound, the potency estimated from few doses ([6]; compound concentrations: 100 nM and 1000 nM (sheet 'Samples'), CATDS: 5.91687426181325E-2) was 1100 nM, the potency estimated from few doses ([14]; CATDS: 4.8671677826933601E-2) was 1810 nM and the potency estimated from few doses ([15]; CATDS: 7.9846572084882106E-2) was 607 nM. The potency estimated from few doses ([16]; CATDS: 6.7595952047570504E-2) was 828 nM.
`COc1cc[nH]c1/C=C1\C(=O)Nc2ccc(F)c(C#C[C@@H](O)[C@@H](N)[C@@H](C)O)c21` [RO0283120-000] was tested, and the potency estimated from few doses [11, 21] was 445 nM, the potency estimated from few doses [3] was 32.4 nM and the potency estimated from few doses [12, 21] was 785 nM. It also gave a potency estimated from few doses [17, 21] of 59.3 nM, a potency estimated from few doses [4] of 125 nM and a potency estimated from few doses [5] of 703 nM. It also gave a potency estimated from few doses [1, 21] of 827 nM, a potency estimated from few doses [18, 21] of 1040 nM and a potency estimated from few doses [7, 21] of 278 nM. For the same compound, the potency estimated from few doses [8] was 236 nM.
Compound `COc1ccc(Nc2nccc(NCCNC(=O)Nc3cc(C)ccc3C)n2)cc1` [GSK1379899A] has a potency estimated from few doses ([12]; compound concentrations: 100 nM and 1000 nM (sheet 'Samples'), CATDS: 4.8239081355384503E-2) of 1270 nM, a potency estimated from few doses ([13]; CATDS: 5.8591090270846503E-2) of 821 nM and a potency estimated from few doses ([7]; compound concentrations: 100 nM and 1000 nM (sheet 'Samples'), CATDS: 5.1330821571124501E-2) of 1100 nM. The potency estimated from few doses ([16]; CATDS: 5.6831578265935698E-2) was 876 nM and the potency estimated from few doses ([19]; CATDS: 5.53882917247734E-2) was 926 nM.
`O=C1N=C(NCCc2cccs2)S/C1=C\c1ccc2ncccc2c1` [RO4508348-000] showed a potency estimated from few doses ([20]; compound concentrations: 100 nM and 1000 nM (sheet 'Samples'), CATDS: 0.139481417923777) of 734 nM and a potency estimated from few doses ([17]; compound concentrations: 100 nM and 1000 nM (sheet 'Samples'), CATDS: 0.15045749947439399) of 638 nM.
Compound `Nc1nccc(-c2ccc3c(N)n[nH]c3c2)n1` [GSK1034945A] has a potency estimated from few doses [20, 21] of 117 nM, a potency estimated from few doses [5] of 1790 nM and a potency estimated from few doses [1, 21] of 65.5 nM. The potency estimated from few doses [7, 21] was 2030 nM and the potency estimated from few doses [9] was 1120 nM.
`Cl.Cn1c(=O)c(Cc2ccccc2F)cc2cnc(NC3CCOCC3)nc21` [RO3305377-001] showed a potency estimated from few doses ([11]; compound concentrations: 100 nM and 1000 nM (sheet 'Samples'), CATDS: 3.4029245989281497E-2) of 380 nM, a potency estimated from few doses ([12]; compound concentrations: 100 nM and 1000 nM (sheet 'Samples'), CATDS: 3.95504986982557E-2) of 299 nM and a potency estimated from few doses ([13]; CATDS: 3.5160978159500297E-2) of 361 nM. The potency estimated from few doses ([6]; compound concentrations: 100 nM and 1000 nM (sheet 'Samples'), CATDS: 2.6104796567006299E-2) was 613 nM, the potency estimated from few doses ([18]; compound concentrations: 100 nM and 1000 nM (sheet 'Samples'), CATDS: 2.1062710392343101E-2) was 980 nM and the potency estimated from few doses ([16]; CATDS: 3.3520584845693903E-2) was 390 nM. The potency estimated from few doses ([2]; CATDS: 2.57578339913308E-2) was 630 nM, the potency estimated from few doses ([19]; CATDS: 2.9562664752210699E-2) was 485 nM and the potency estimated from few doses ([10]; compound concentrations: 100 nM and 1000 nM (sheet 'Samples'), CATDS: 3.6301330504794102E-2) was 342 nM.
For `O=C1N=C(N[C@H](CO)c2ccccc2)S/C1=C\c1ccc2ncccc2c1` [RO4554339-000], the potency estimated from few doses ([1]; compound concentrations: 100 nM and 1000 nM (sheet 'Samples'), CATDS: 0.15441229792148201) was 303 nM and the potency estimated from few doses ([7]; compound concentrations: 100 nM and 1000 nM (sheet 'Samples'), CATDS: 0.111650130871897) was 671 nM.
With `CNCC1CCn2c(c(C3=C(c4cn(C)c5ccccc45)C(=O)NC3=O)c3ccccc32)C1` (centres unmarked) [RO0318676-000] the potency estimated from few doses ([11]; compound concentrations: 100 nM and 1000 nM (sheet 'Samples'), CATDS: 3.3814045459066702E-2) was 945 nM, the potency estimated from few doses ([12]; compound concentrations: 100 nM and 1000 nM (sheet 'Samples'), CATDS: 3.3447385930038299E-2) was 976 nM and the potency estimated from few doses ([13]; CATDS: 3.4006049633961401E-2) was 929 nM. It also gave a potency estimated from few doses ([14]; CATDS: 0.12623439225341199) of 48.7 nM, a potency estimated from few doses ([15]; CATDS: 0.111424858077941) of 61.3 nM and a potency estimated from few doses ([16]; CATDS: 3.5074234548869702E-2) of 849 nM. For the same compound, the potency estimated from few doses ([19]; CATDS: 8.7281654841073406E-2) was 98.7 nM and the potency estimated from few doses ([10]; compound concentrations: 100 nM and 1000 nM (sheet 'Samples'), CATDS: 3.7292246432418498E-2) was 715 nM.
